Screens (PubChem)
Shown are actives, neighbours in structure and some others; about 2.3% of the full set was active somewhere.
Cardio protect: modulators protecting cardiomyocytes from myocardial damage | H9c2 cardiomyocytes, H2O2 injury protection, ATPLite, 2 h | 0.63% of 360,000 active | protection from H2O2 cell death, % at 20 µM;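 active = compounds giving at least 50% protection of heart cells from peroxide-induced death in the single-dose screen, raw or plate-pattern-corrected value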;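 also: 0% = DMSO wells with peroxide and 100% = DMSO wells without peroxide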
FAS-TE inh: blocks the thioesterase domain of human fatty acid synthase; P49327; recombinant FAS-TE, OMFH fluorogenic substrate, fluorescence endpoint; 0.67% of 360,000 active; AID 602261; inhibition, % at 15 µM;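 active = compounds whose normalised, plate-corrected inhibition of enzyme fluorescence in the single-dose primary screen is 50% or more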;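 also: 0% = DMSO with enzyme and 100% = substrate without enzyme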
m-calpain inh: blocks pig calpain II enzyme activity; purified calpain II, fluorogenic peptide substrate, 30 min; inhibition, % at 16 µM; 0.37% of 220,000 active; AID 1236;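 active = inhibition above about 50%, limit read from the data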
TAG inh: triacylglycerol accumulation inhibition. H9c2 cells, Nile Red lipid (TAG) fluorescence; cells loaded with 200 µM oleic acid. inhibition, % at 12.5 µM. 0.66% of 230,000 active. AID 651582;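 active = pattern-corrected inhibition of lipid staining of at least 50% with the nuclear-stain viability signal not falling by more than 50%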;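 also: 0% = DMSO wells and 100% = triacsin C control wells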
aDG glyco up: alpha-DG glycosylation activation. Pro5-aDG cells, alpha-DG glycosylation AlphaScreen (IIH6); 0% Pro5, 100% B10-LARGE cell signal. activation, % at 10 µM. 0.22% of 360,000 active. AID 624168;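 active = activation of at least 8% versus controls, or a plate z-score of at least 8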;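 also: Pro5 are CHO cells carrying HIG-tagged alpha-DG that lacks glycosylation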
MIN6 prolif: MIN6 beta-cell proliferation induction; MIN6 cells proliferation, ATPlite luminescence, 48 h; cells starved in 0.2% serum; 100% = growth in 10% serum; proliferation, % at 10 µM; 0.29% of 330,000 active; AID 2380;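 active = compounds whose signal lies at least 3.5 SD above the mean of all wells on their plate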;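 also: 0% = DMSO-treated cells in low-serum medium and 100% = 10% serum control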
FAS-TE conf: FAS thioesterase (human) inhibition, confirmation | inhibition, % at 15 µM | recombinant FAS-TE, OMFH fluorogenic substrate, fluorescence | shares compounds with FAS-TE inh | AID 624325 | 45% of 2,300 active;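 active = compounds inhibiting the enzyme by at least 50% at 15 µM in any one of the replicates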;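 also: 0% = enzyme with DMSO only and 100% = wells lacking enzyme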
* = called active by the depositor; i = inactive; nt = no result given.

SMILES	Cardio protect	FAS-TE inh	m-calpain inh	TAG inh	aDG glyco up	MIN6 prolif	FAS-TE conf
CCOC(=O)CC(NC(=O)c1cc2ccccc2oc1=O)c1cccc([N+](=O)[O-])c1 (centres undefined)	7	50*	7	nt	0	2	55*
O=C(COC(=O)c1cc([N+](=O)[O-])ccc1N1CCOCC1)Nc1ccc(Cl)cc1	4	81*	nt	-25	0	-2	49*
O=C(CCCC(=O)N(CC(=O)NC1CCCCC1)c1cccc(F)c1)Nc1ccccn1	-2	4	nt	nt	0	-4	nt
O=C(Nc1cccc2c1[nH]c(=O)c1ccccc12)C(F)(F)F	36	-10	nt	1	0	nt	nt
COc1ccc2c(c1)[C@H]1[C@H](CO2)[C@H](c2ccccc2)[C@]2(C)C(=O)Nc3cc(F)ccc3C(=O)N12	-10	54*	nt	-6	0	-5	30
CCC(=O)N1CCN(c2nc(CC)nc3sc4c(c23)CCCC4)CC1	7	1	nt	nt	0	-3	nt
Cc1c(/C=N/NC(=O)c2ccccc2O)c2ccccn2c1C(=O)c1ccc(F)cc1	-23	14	-61	nt	0	0	nt
COCCOc1ccc(C(F)(F)F)cc1NC(=O)COC(=O)c1cc([N+](=O)[O-])ccc1N1CCOCC1	-1	72*	nt	26	0	1	30*
COc1ccc(Nc2nc(-c3ccccc3)nc3ccccc23)cc1	-4	37	nt	nt	0	-6	nt
O=C(COC(=O)c1c(F)cccc1F)NCCNC(=O)COC(=O)c1c(F)cccc1F	2	-8	nt	nt	0	0	nt
Cc1csc(SCC(=O)Nc2cc(F)ccc2C)n1	-7	-4	nt	-7	0	nt	nt
CNc1cncc(-c2cccc(OC)c2F)n1	0	-8	nt	4	0	nt	nt
CCOc1cc(/C=C(\C#N)C(=O)Nc2ccccc2C(=O)O)ccc1OC(=O)c1ccc(C)cc1	0	80*	nt	0	0	nt	-8
CC1CCC2C(=O)N(c3ccc(NC4CCCCC4)c([N+](=O)[O-])c3)C(=O)C2C1 (centres undefined)	-9	20	40	nt	0	0	nt
O=C(CN(C(=O)c1ccccc1Cl)C1CCCCC1)Nc1ccc(Cl)c([N+](=O)[O-])c1	-25	62*	-31	-65	1	-6	14
COc1cccc(O)c1CN1CCC(C(=O)Nc2ccc(Oc3cccnc3)cc2)CC1	-6	-5	nt	-11	1	-2	nt
COc1cc(OC)c(N(C)S(=O)(=O)c2cccc(C(=O)OCC(=O)N(C)C3CCCCC3)c2)cc1Cl	0	66*	nt	-5	0	nt	11
O=C(COC(=O)c1cc(Cl)ccc1[N+](=O)[O-])Nc1cccc2ccccc12	-1	18	11	nt	0	0	nt
COc1ccc2cc(/C=N/NC(=O)c3ccc(CN(c4cccc(Cl)c4Cl)S(C)(=O)=O)cc3)c(Cl)nc2c1	2	69*	-147	nt	1	0	20
O=C1NC(Cc2ccccc2)c2nc3ccc(Cl)cc3c(=O)n2-c2cc3ccccc3cc21 (centres undefined)	-6	78*	nt	22	0	nt	11
Cc1ccc(N(CC(=O)NCc2ccco2)C(=O)CNS(=O)(=O)c2ccccc2)c(C)c1	1	2	nt	nt	0	-1	nt
CC(=O)c1ccc(OCC(=O)NC2CCCN(Cc3ccccc3F)C2)cc1 (centres undefined)	17	-5	nt	nt	0	-2	nt
COc1ccc([N+](=O)[O-])cc1NCC(=O)Nc1cccc(S(=O)(=O)N2CCCC2)c1	4	26	nt	-29	2	-3	nt
O=C(N/N=C/c1ccc(F)cc1)c1cc(-c2ccc3c(c2)OCO3)n[nH]1	13	-6	-7	2	0	-2	nt
Cc1ccccc1C(=O)Nc1nc2c(C)csc2c(=O)s1	0	51*	-26	0	0	3	27
SMILES	Cardio protect	FAS-TE inh	m-calpain inh	TAG inh	aDG glyco up	MIN6 prolif	FAS-TE conf
CC(=O)N(C(C)=O)c1ncn(C)c1S(=O)(=O)Nc1ccccc1	-2	-6	nt	-16	0	nt	nt
COc1ccc(Cl)cc1-c1cc(C(=O)NCc2ccc(C(F)(F)F)cc2)[nH]n1	-13	56*	nt	-26	0	nt	55*
Cc1nn(-c2ccccn2)c2c1C(c1ccccc1Cl)C1=C(N2)c2ccccc2C1=O (centres undefined)	23	53*	-75	nt	0	-2	3
Cc1ccc(S(=O)(=O)Nc2ccc3c(c2)CCC3)cc1	-14	13	21	nt	0	-1	nt
COC(=O)[C@@]1(Cc2ccc(F)cc2)[C@H]2c3cc(C(=O)N(C)C)n(CCc4c[nH]c5ccc(O)cc45)c3C[C@H]2CN1C(=O)c1ccccc1	nt	8	nt	nt	0	nt	nt
CC(C)(C)OC(=O)NCc1ccc(CNC(=O)c2nc[nH]c2C(=O)NCc2ccccc2)cc1	-3	7	nt	13	0	-2	nt
CCCN1C(=O)/C(=C/c2nc3ccccc3c(=O)[nH]2)c2ccccc21	6	-11	-32	nt	0	0	nt
Cc1ccc(NC(=O)C(C)c2ccc([N+](=O)[O-])cc2)cc1Cl (centres undefined)	-7	59*	45	nt	2	-5	45
O=C1CC(/C=C/c2ccccc2)(C(=O)NC2CCCC2)N1c1ccc(S(=O)(=O)N2CCCC2)cc1 (centres undefined)	4	75*	-36	nt	0	-3	9
Cc1ccc(F)cc1NC(=O)COC(=O)COc1ccc(C#N)cc1	3	-5	nt	-3	0	9	nt
COc1ccc2cc(/C=N/O)c(Cl)nc2c1	7	-8	-28	20	-1	4	nt
COc1ccc(OC)c(/C=C2\N=C(c3ccccc3)OC2=O)c1	8	61*	nt	nt	0	-3	-38
COc1ccccc1N1CCN(c2ccc3c(c2)S(=O)(=O)c2cccc(C(=O)NCc4ccc(F)cc4)c2C3=O)CC1	7	51*	nt	19	0	nt	23
Cn1c(-c2ccccc2)cnc1NCc1cccc([N+](=O)[O-])c1	15	71*	nt	-10	0	2	67*
COc1ccccc1NS(=O)(=O)c1ccc(NN=C2CCCC2)c([N+](=O)[O-])c1	-18	32	20	-41	2	0	nt
COc1ccc2[nH]c(=O)c(CN(Cc3cccs3)C(=S)Nc3ccccc3)cc2c1	nt	nt	-88	nt	nt	0	nt
Cc1ncc(CO)c(CO)c1OCC(O)CN1CCN(c2ccc(F)cc2)CC1 (centres undefined)	4	0	nt	nt	0	nt	nt
COc1ccc(C(C)(C)C)cc1NC(=O)c1cc(S(=O)(=O)N(C)C)ccc1N1CCCC1	-4	68*	-10	nt	0	0	24
